# High-throughput results (PubChem BioAssay)
# Rows were chosen to be rich in hits. Some 3.2% of all compounds tested hit in one or more screens of this group.
# Kir21 block: inhibitors of mouse Kir2.1 inward-rectifier potassium channel; HEK293-Kir2.1, FluxOR thallium flux fluorescence; active compounds read low; B-score at 10 µM; 310,000 tested, 0.85% active; AID 1672;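 active = fluorescence ratio B-score at or below minus 3 SD of library scores, with starting-brightness B-score within 2 SD, cut at about -4.2 in these data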;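 note: channel flux triggered by added potassium and thallium sulfate stimulus; B-score of peak minus minimum fluorescence over baseline after thallium stimulus; more negative B-score means stronger Kir2.1 block with less thallium influx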
# CHT PAM: human CHT allosteric activation; B-score at 10 µM; AID 488977; 310,000 tested, 0.49% active; CHT-expressing cells, membrane potential dye, choline EC20; active compounds read high; LV-AA mutant CHT in HEK293 cells; Q9GZV3;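 active = initial fluorescence not abnormally high and integrated response B-score, plate-corrected, over 3 SD above library mean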
# CHT block: inhibits the human high affinity choline transporter; 310,000 tested, 0.86% active; B-score at 10 µM; CHT-expressing cells, membrane potential dye, choline response; active compounds read low; AID 488975;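 active = B-score over 3 SD under the library average, and starting fluorescence ratio not unusually high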;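 note: choline stimulus applied at its EC90 after an EC20 pre-addition; B-score computed on integrated fluorescence ratio after choline addition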
# TMEM16A act: activators or potentiators of mouse TMEM16A chloride channel | 340,000 tested, 0.3% active | B-score at 10 µM | HEK293 TMEM16A/YFP-H148Q/I152L, iodide quench fluorescence; active compounds read low | Q8BHY3 | AID 623877;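 active = fluorescence-ratio B-score plate-corrected deviation score at least 3 library SD below zero, with starting fluorescence score within 5 deviations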;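 note: channel opened by trigger with iodide after compound preincubation; score built on the fluorescence ratio of max minus min over baseline; more negative score means more quench and so TMEM16A activation or potentiation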
# Rce1 inh: yeast Ras-converting enzyme inhibition | Q03530 | yeast membranes, quenched prenylated peptide cleavage fluorescence | calls only | 290,000 tested, 0.27% active;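 active = fall in fluorescence gain of 50% or more versus controls, with final raw signal at or below 3038400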;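 note: plate controls were neutral control wells for no effect and wells lacking membranes for full effect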
# Target sequence (Q03530 whole entry, looked up): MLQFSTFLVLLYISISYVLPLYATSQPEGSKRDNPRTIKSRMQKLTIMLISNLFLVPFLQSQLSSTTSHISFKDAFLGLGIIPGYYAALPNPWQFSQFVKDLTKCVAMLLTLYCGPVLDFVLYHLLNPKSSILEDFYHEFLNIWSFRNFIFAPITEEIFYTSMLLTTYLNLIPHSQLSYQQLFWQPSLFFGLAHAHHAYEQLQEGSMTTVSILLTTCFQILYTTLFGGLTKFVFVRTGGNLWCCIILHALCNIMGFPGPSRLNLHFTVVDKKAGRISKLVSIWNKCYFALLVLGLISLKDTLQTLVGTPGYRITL
# TMEM16A inh: mouse TMEM16A channel inhibition, primary screen; Q8BHY3; HEK293 TMEM16A/YFP iodide influx fluorescence, ionomycin; 310,000 tested, 1.2% active; normalized B-score (activity score, 25-100; higher = stronger inhibition) at 10 µM;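 active = ratio plate-corrected score three or more library SD toward inhibition, starting fluorescence score within five deviations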;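 note: score derived from kinetic fluorescence span divided by baseline fluorescence per well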
# * marks the source's active call; other numbers are inactive results; i = inactive; / = not tested or not shown; + = active, no number; ! = not active in a repeat.
SMILES,Kir21 block,CHT PAM,CHT block,TMEM16A act,Rce1 inh,TMEM16A inh
COc1cccc(C(=O)Nc2nnc(SCC(=O)NC3CCCC3)s2)c1,0.12,i,i,i,+,i
CCOC(=O)c1c(CSc2ccc(CC)cc2)oc2ccc(O)c(CN(C)C)c12,-16*,i,i,i,i,100*
CCN(Cc1ccccc1)c1c(C(=O)O)cnc2c1cnn2C,1.3,i,i,-4.8*,i,i
COc1ccc(Nc2cc(C)nc3ccc(OC)cc23)cc1,-2.4,i,i,i,i,i
COc1ccccc1C1CCN(c2cc(O)ccc2[N+](=O)[O-])CC1,-0.04,i,i,i,i,100*
CC(=O)Nc1ccc2cc3ccc(NC(C)=O)cc3nc2c1,-2.5,i,i,-9.8*,i,i
COc1cccc(CNn2cnnc2)c1OCc1ccc(F)cc1,-0.22,i,i,i,i,100*
CCOc1cc(CNc2ccc(CNc3ncn[nH]3)cc2)ccc1OCc1ccccc1,1.3,i,i,i,i,i
CCCCn1c(-c2sccc2C)n[nH]c1=S,0.91,i,i,i,+,i
COc1ccc(-c2ccc3oc(-c4ccsc4)c(-c4ccc(OC)cc4)c3c2)cc1,-1.3,i,i,i,i,i
CCN(CC)S(=O)(=O)c1ccc(C(=O)Nc2ccc(OCC(=O)N3CCOCC3)cc2)cc1,1.2,i,i,-12*,i,i
Cc1nc(N2CCC(C)CC2)c2c(C)c(C(=O)Nc3ccc(C)c(F)c3)sc2n1,1.1,i,i,i,i,i
O=C(Nc1ccc(F)cc1)Oc1ccccc1N1CCOCC1,-0.58,i,i,i,+,i
C=CCN1C=CC(=CC=C(C#N)C#N)C=C1,-3.1,i,i,-7.7*,i,i
CC1(C)Oc2ccc(C(=O)NC3CCCC3)cc2N(CC(=O)N2CCOCC2)C1=O,1.5,i,i,i,i,i
O=C(/C=C/c1ccccc1)CC(O)(c1ccccc1)C(F)(F)F (stereo not drawn),-6.3*,i,i,i,i,i
CN(Cc1ccccc1)c1ccc2nnc(-c3ccccc3)n2n1,-5.2*,i,i,i,i,i
CCCn1c(N)c(C(=O)CSc2nc(N)cc(=O)[nH]2)c(=O)n(C)c1=O,/,/,/,i,/,/
O=C(COc1ccc(Cl)cc1)NNC(=O)c1ccc2c(=O)n3c(nc2c1)CCC3,-0.51,i,i,i,i,i
CCCN(CC(=O)Nc1cc(Cl)cc(Cl)c1)CC(=O)Nc1ccc(F)c(F)c1F,2.5,i,i,i,i,i
Cc1cc(C)cc(NC(=O)CSCc2nc3c(nnn3Cc3ccc(F)cc3)c(=O)[nH]2)c1,-0.08,i,i,i,i,25*
Clc1ccc(CSC2=NCCCN2)cc1Cl,-0.93,i,i,i,i,i
CC(C)S(=O)(=O)C1=NSC2=NC(=O)/C(=C\c3ccc(-c4ccccc4)o3)C(=N)N21,-3.3,i,i,i,i,25*
Cc1ccc2nc3c(cc(C(=O)NC4CCCCC4)c(=N)n3C3CCCCC3)c(=O)n2c1,1.6,i,i,i,i,i
Clc1ccc(OCCOCCN2CCc3ccccc3C2)c(Cl)c1,-15*,i,i,i,i,i
SMILES,Kir21 block,CHT PAM,CHT block,TMEM16A act,Rce1 inh,TMEM16A inh
COCCCNC(=O)c1cc2cc3cc(OC)ccc3nc2o1,0.79,i,i,i,+,i
Cc1cc(C)nc(SCC(=O)NN=Cc2ccc(C)o2)n1,/,/,/,i,/,/
Cc1cc(NC(=O)Cc2ccccc2)c2ccccc2n1,-1.6,i,i,i,i,25*
CCOC(=O)N1CCN(C(=O)C2CCN(C(=O)c3ccc(C(C)(C)C)cc3)CC2)CC1,1.1,i,i,i,i,i
CC1=CC2=NC(=O)CC(C)(C(=O)N(CC(=O)NC3CCCC3)Cc3ccccc3)N2C=C1 (stereo not drawn),0.02,i,i,i,+,i
Cc1cc(NC(=O)COC(=O)c2nccnc2N)n(-c2ccccc2)n1,2,i,i,i,+,i
CN1CCN(CCCN2c3ccccc3Sc3ccc(Cl)cc32)CC1,-7.5*,i,i,i,i,25*!
Cc1ccc(S(=O)(=O)NCCCN2CCCC2)cc1,0.89,i,i,i,i,i
COc1ccc(OC)c(C(=O)COC(=O)COc2ccccc2F)c1,/,/,/,i,/,/
COc1ccc(/C=C2/C(=O)N(c3ccccc3)N=C2C)cc1OC,0,i,i,i,i,i
CCOC(=O)C1(CCc2ccccc2)CCN(Cc2ccc(C(=O)OC)cc2)CC1,1.5,i,i,i,i,i
COc1ccc(CC(=O)OCC(=O)N2CCc3ccccc32)cc1OC,/,/,/,-25*,/,/
O=C(c1ccco1)N1CCN(C(=O)c2ccc(CS(=O)c3ccc(Cl)cc3)o2)CC1 (stereo not drawn),0.41,i,i,i,i,i
CCN(CC)CCCN(C(=O)c1ccccc1C)c1nc(-c2ccc(OC)cc2)cs1,-1.4,i,i,i,i,i
CCc1ccc(S(=O)(=O)NCCc2csc(-c3cccnc3)n2)s1,-2.4,i,i,i,i,i
CC(=O)c1ccc(S(=O)(=O)NCCc2csc(-c3cccnc3)n2)cc1,-1.1,i,i,i,i,i
O=C(Cc1cccc(F)c1F)NC1CCCN(Cc2ccc(Cl)cc2)C1 (stereo not drawn),-1.5,i,i,i,i,i
[O-][n+]1c2ccccc2cc2ccccc21,-0.28,i,i,i,i,i
CC(C)[C@H](NC(=O)c1ccccc1)C(=O)OCC(=O)Nc1sccc1C(N)=O,/,/,/,i,/,/
CCC1CCCCN1C(=O)c1cc(COc2ccc3ncccc3c2)on1 (stereo not drawn),-1.5,i,i,i,i,25*
Cc1c(C(=O)c2no[n+]([O-])c2C(=O)c2cnn(C)c2C)cnn1C,-0.01,i,-5.9*,i,i,i
C=CCC1(CC=C)CCCN1C(=O)c1cc(COc2cncc(Cl)c2)on1,1.7,i,i,i,/,25*
Cc1c(NC(=S)NC(=O)c2sc3ccccc3c2Cl)cccc1C(=O)O,0.82,i,i,i,i,i
Oc1cccc2c(NC(=S)Nc3ccc(SC(F)F)cc3)cccc12,0.3,i,i,i,i,100*
